aSyn rescue: rescues yeast growth from alpha-synuclein toxicity; Yeast expressing alpha-synuclein, growth rescue, BacTiter-Glo, 24 h; Potency, µM (titrated, usually from 46.1 µM), for inactives: top-dose growth rescue (activation), most hits filed as activators; 370,000 compounds, 0.14% hits; AID 652106; further: % of control where 0% means no effect; nearly all actives have a fitted effect of over 65% in size
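Readout is rescue of growth in alpha-synuclein-expressing yeast, so inhibitors of toxicity appear as activators. Growth after 24 hr at 30 deg C in galactose medium is quantified by luminescence.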
FUS yeast rescue: suppressors of FUS proteinopathy in yeast. AID 1347120. 390,000 compounds, 0.24% hits. S. cerevisiae FUS-expressing, growth rescue, OD600, 24 h. Potency, µM (doses to about 76.6 µM), usual class: activators;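 further: plate controls were DMSO vehicle for no effect and reference control for full effect; nearly all actives have a fitted effect of over 55% in size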
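Yeast FUS proteinopathy model; galactose-induced FUS (2%), starting OD 0.005. Cpds in dilution series, 24hr, 30C, 99% humidity. Abs 600 nm growth. Pos ctrl CP55940 (top 92uM final); neg ctrl DMSO.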
TDP43 rescue: inhibitors of TDP-43 toxicity in yeast; 410,000 compounds, 1.8% hits; TDP-43 expressing yeast growth rescue, BacTiter-Glo, 24 h; Potency, µM (top dose mostly 46.1 µM), without a hit: at the highest dose growth rescue (activation), usual class: activators; further: % of control where 0% means no effect; nearly all actives have a fitted effect of over 50% in size
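Cell-based yeast growth screen: TDP-43 expression induced in galactose, inoculum OD600=0.02 after raffinose pregrowth to mid-log. Read-out BacTiter-Glo luminescence at 24 hr, 30 deg C; inhibition of toxicity seen as signal increase.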
Abeta rescue: A-beta toxicity reversal in yeast. yeast expressing A-beta42, growth rescue, OD600, 48 h; response scale: 0% DMSO, 100% iron-clioquinol control. Potency, µM (doses to about 46.1 µM), most hits filed as activators. 410,000 compounds, 0.063% hits; further: nearly all actives have a fitted effect of over 55% in size
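Growth rescue measured by 600 nm absorbance after 48 h yeast culture at 30 C with compound. Values normalized between DMSO and an equimolar ferric chloride plus clioquinol control.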
Numbers without * were called inactive; i = inactive; ? = inconclusive; nt = no result given; [ ] = remark or other dose. A selection: hits, their analogues and other compounds. The true share with any hit is near 2.1%. The call rests on the fitted dose curve; in most records, active means well fitted curve in the direction sought with a large enough effect; inconclusive means small, poorly fitted or top-dose-only effect, or another doubt; inactive means no such curve, though single readings can be large; an effect the other way counts as inactive or inconclusive. Potency means the concentration at half of the fitted maximal effect.

SMILES | aSyn rescue | FUS yeast rescue | TDP43 rescue | Abeta rescue
O=C(Cc1ccc(-n2cccc2)cc1)N1CCN(c2ccccc2F)CC1 | 0% | nt | 18µM* | i
O=C(CSc1nc(O)c(Cc2ccccc2)c(=O)[nH]1)c1ccccc1 | 3% | i | -13% | i
N#CCCSc1nc(N2CCOCC2)c2c(c1C#N)CCCC2 | 15% | i | 18µM* | i
N#CC1=C2SCN(Cc3ccco3)CN2C(=O)CC1c1ccc(Cl)cc1 (configuration not stated) | -4% | 20µM* | -12% | i
COCCn1c(=NC(=O)CSC(C)=O)sc2cc(OC)ccc21 | 5% | i | ? | ?
Cc1ccc(C(=O)N2CCNC(=O)C2CC(=O)Nc2ccc(F)cc2)cc1C (configuration not stated) | 1% | i | -12% | i
COc1ccccc1NC(=S)NCCc1ccc(Cl)cc1 | 6% | i | 16µM* | i
Cc1cc(C)c(OCCN2C(=O)NC(C)(C)C2=O)c(Cl)c1 | nt | i | 4% | i
CCOc1ccc(C(=O)O/N=C(\N)c2ccccn2)cc1 | -48% | i | 13µM* | i
O=C(COc1ccccc1)Nc1nc(-c2ccc(S(=O)(=O)N3CCOCC3)cc2)cs1 | 5% | ? | 16% | i
N#Cc1ccc(-c2nc3ccc(Cl)cn3c2Cc2cccc(F)c2)cc1 | -1% | i | 0% | i
Cc1nn(C)c(C(=O)NC2C3CC4CC(C3)CC2C4)c1Cl (configuration not stated) | 7% | i | 10µM* | i
Cc1ccc(C(=O)Nc2ccccc2)cc1S(=O)(=O)Nc1ccc(Br)cc1 | nt | i | 13µM* | i
COc1ccc(C2(CNC(=O)c3ccc(OC)c([N+](=O)[O-])c3)CCOCC2)cc1OC | -1% | i | -4% | i
COc1cc(S(=O)(=O)NCc2ccc3c(c2)OCO3)c(OC)cc1C | 8% | i | ? | i
COc1ccc(OC)c(NC(=O)c2ccc(-c3csc(C)n3)cc2)c1 | -19% | i | ? | i
O=C1NC(c2cccc3ccccc23)Nc2ccc(Cl)cc21 (configuration not stated) | 1% | nt | 11µM* | i
O=C1Nc2ccc(I)cc2/C1=C/c1cc(Br)c(O)c(Br)c1 | 25% | nt | nt | nt
Cc1ccc(-c2nc(CS(=O)CC(=O)NC(C)CCc3ccccc3)c(C)o2)cc1 (configuration not stated) | 17% | ? | 5% | nt
Cc1cc(N2CCN(C3CCCCC3)CC2)n2nc(C)nc2n1 | -3% | i | -3% | i
N#Cc1cc(N)ccc1Sc1ccc(Cl)cc1 | 18% | i | 16µM* | i[9.22 µM]
O=C(O)C1CCN(Cc2ccccn2)CC1 | -1% | i | 0% | i
CNc1nc(-c2ccc3c(c2)CCN3C(=O)c2ccccc2F)cs1 | -21% | ? | ? | i
COCC(=O)n1nc(NCc2ccc(OC)cc2)nc1NCc1ccc(OC)cc1 | 8% | i | 18µM* | i
COc1ccc(Cc2nc3ccccc3n2Cc2ccccc2C)cc1 | nt | i | 7% | i
Cc1cccc(-c2nc3ccccc3n2Cc2ccccc2)c1 | nt | i | 11µM* | i
Cc1nn(Cc2ccc(C(=O)Nc3ccccc3C(F)(F)F)o2)c(C)c1Br | nt | i | 13µM* | i

Screens: PubChem, National Center for Advancing Translational Sciences (NCATS)
